# According to PubChem BioAssay (NCATS):
# “And” between values parts separate entries of the source, which are not always exact repeats. Equal values may be shown once. Results filed as inconclusive are left out. Entries that show only a call come without a potency. Unmarked numbers belong to inactive results. The source made the active and inactive calls. The call rests on the fitted dose curve; in most records, active means well fitted curve in the direction sought with a large enough effect; inconclusive means small, poorly fitted or top-dose-only effect, or another doubt; inactive means no such curve, though single readings can be large; an effect the other way counts as inactive or inconclusive.
# Assays:
# W2 = assay: qHTS profiling for inhibitors of Plasmodium falciparum proliferation (AID 504749); further: nearly all actives have a fitted effect of over 60% in size; conditions: P. falciparum in erythrocytes, SYBR Green DNA, 72 h; series mostly up to 28.7 µM
# Outline: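 Parasite proliferation within erythrocytes, 72 h exposure. Endpoint: SYBR Green I fluorescence after overnight lysis at room temperature. Controls: 0.29 uM artemisinin, DMSO.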
# CRL-7250 = normal cell line; assay: Cytotoxic Profiling of Annotated Libraries Using Quantitative High-Throughput Screening (AID 1296008); conditions: Five cell lines viability, CellTiter-Glo ATP luminescence, 48-72 h; max response: hits give low values; further: nearly all actives have a fitted effect of over 60% in size; further: potency means the concentration at half of the fitted maximal effect
# Outline: (§1)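 Compounds were pin-transferred onto cells and incubated 48 or 72 hr at 37 degree Celsius, 95% humidity. CellTiter-Glo was added, plates sat 10 min at room temperature, then ATP-coupled luminescence was imaged as the viability read-out.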
# HEK293 = assay: as above; conditions: Five cell lines viability, CellTiter-Glo ATP luminescence, 48-72 h; max response: hits give low values
# Outline: as §1
# HaCat [1] = assay: as above; conditions: Five cell lines viability, CellTiter-Glo ATP luminescence, 48-72 h; max response: hits give low values
# Outline: as §1
# MCC-13 = assay: qHTS assay to identify novel small-molecules to repurpose for Merkel cell carcinoma treatment (AID 1296009); conditions: MCC and control cell lines, CellTiter-Glo viability, 72 h; series mostly up to 46 µM; further: nearly all actives have a fitted effect of over 60% in size; further: potency means the concentration at half of the fitted maximal effect
# Outline: (§2)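 qHTS format: cells treated with library compounds in DMSO across 8 (NPC) or 11 (MIPE) concentrations. Readout after 72 hr at 37 degree celsius was CellTiter-Glo luminescence.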
# MCC-26 = assay: as above; conditions: MCC and control cell lines, CellTiter-Glo viability, 72 h; series mostly up to 46 µM
# Outline: as §2
# MKL-2 = assay: as above; conditions: MCC and control cell lines, CellTiter-Glo viability, 72 h; series mostly up to 46 µM
# Outline: as §2
# C33A = assay: Primary qHTS to identify gynecologic anti-cancer compounds using libraries of approved drugs and bioactive compounds (AID 1345084); conditions: Gynecologic cancer cell panel viability, ATPlite luminescence, 48 h; series mostly up to 57.5 µM; further: nearly all actives have a fitted effect of over 55% in size; further: potency means the concentration at half of the fitted maximal effect
# Outline: (§3)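 Cells, 1,000 per well, plated 16 h, then exposed 48 h at 37 C to compounds. Viability by ATPlite luminescence after 15 min at room temperature.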
# CAOV3 = assay: as above; conditions: Gynecologic cancer cell panel viability, ATPlite luminescence, 48 h; series mostly up to 57.5 µM
# Outline: as §3
# CASKI = assay: as above; conditions: Gynecologic cancer cell panel viability, ATPlite luminescence, 48 h; series mostly up to 57.5 µM
# Outline: as §3
# Es-2 = assay: as above; conditions: Gynecologic cancer cell panel viability, ATPlite luminescence, 48 h; series mostly up to 57.5 µM
# Outline: as §3
# KB-3-1 = assay: Cytotoxic Profiling of Annotated Libraries Using Quantitative High-Throughput Screening (AID 1296008); conditions: Five cell lines viability, CellTiter-Glo ATP luminescence, 48-72 h; max response: hits give low values; further: nearly all actives have a fitted effect of over 60% in size; further: potency means the concentration at half of the fitted maximal effect
# Outline: as §1
# NIH3T3 [2] = assay: as above; conditions: Five cell lines viability, CellTiter-Glo ATP luminescence, 48-72 h; max response: hits give low values
# Outline: as §1
# MKL-1 = assay: qHTS assay to identify novel small-molecules to repurpose for Merkel cell carcinoma treatment (AID 1296009); conditions: MCC and control cell lines, CellTiter-Glo viability, 72 h; series mostly up to 46 µM; further: nearly all actives have a fitted effect of over 60% in size; further: potency means the concentration at half of the fitted maximal effect
# Outline: as §2
# HeLa = assay: Primary qHTS to identify gynecologic anti-cancer compounds using libraries of approved drugs and bioactive compounds (AID 1345084); conditions: Gynecologic cancer cell panel viability, ATPlite luminescence, 48 h; series mostly up to 57.5 µM; further: nearly all actives have a fitted effect of over 55% in size; further: potency means the concentration at half of the fitted maximal effect
# Outline: as §3
# HEK293T = assay: qHTS assay to identify novel small-molecules to repurpose for Merkel cell carcinoma treatment (AID 1296009); conditions: MCC and control cell lines, CellTiter-Glo viability, 72 h; at 44.8 µM (top of the series) unless noted; further: nearly all actives have a fitted effect of over 60% in size; further: potency means the concentration at half of the fitted maximal effect
# Outline: as §2
# NIH3T3 [3] = assay: as above; conditions: MCC and control cell lines, CellTiter-Glo viability, 72 h; at 44.8 µM (top of the series) unless noted
# Outline: as §2
# UISO = assay: as above; conditions: MCC and control cell lines, CellTiter-Glo viability, 72 h; series mostly up to 46 µM
# Outline: as §2
# WaGa = assay: as above; conditions: MCC and control cell lines, CellTiter-Glo viability, 72 h; series mostly up to 46 µM
# Outline: as §2
# HACAT [4] = assay: as above; conditions: MCC and control cell lines, CellTiter-Glo viability, 72 h; at 44.8 µM (top of the series) unless noted
# Outline: as §2
smiles,measurement,setting,value
COC(=O)C1=C(C)NC(C)=C(C(=O)OC)C1c1ccccc1[N+](=O)[O-],Potency,W2,inactive
same,max response,CRL-7250,-7.51%
same,max response,HEK293,-14.4%
same,max response,HaCat [1],-2.57%
same,Potency,MCC-13,inactive
same,Potency,MCC-26,inactive
same,Potency,MKL-2,23.7 µM (active)
same,Potency,C33A,inactive
same,Potency,CAOV3,inactive
same,Potency,CASKI,inactive
same,Potency,Es-2,inactive
CC1=C(CC(=O)O)c2cc(F)ccc2/C1=C\c1ccc(S(C)(=O)=O)cc1,max response,CRL-7250,-16.5%
same,max response,HEK293,-17.6%
same,max response,HaCat [1],-12.4%
same,max response,KB-3-1,-9.19%
same,max response,NIH3T3 [2],-5.99%
same,Potency,MCC-13,inactive
same,Potency,MKL-1,inactive
same,Potency,C33A,inactive
same,Potency,CAOV3,inactive
same,Potency,CASKI,inactive
same,Potency,Es-2,inactive
same,Potency,HeLa,inactive
Cc1ccc(C(C)C)cc2c(C)ccc1-2,max response,CRL-7250,3.16%
same,outcome,HEK293,inactive
same,max response,HaCat [1],-2.06%
same,max response,KB-3-1,-19.4%
same,outcome,NIH3T3 [2],inactive
same,outcome,HEK293T,inactive
same,Potency,MCC-13,inactive
same,Potency,MCC-26,inactive
same,Potency,MKL-1,inactive
same,Potency,MKL-2,inactive
same,outcome,NIH3T3 [3],inactive
same,Potency,UISO,inactive
same,Potency,WaGa,inactive
same,Potency,C33A,inactive
same,Potency,CASKI,inactive
same,Potency,Es-2,inactive
same,Potency,HeLa,inactive
C[C@H]1O[C@@H](n2cc(F)c(=O)[nH]c2=O)[C@H](O)[C@@H]1O,Potency,W2,inactive
same,max response,CRL-7250,-5.52%
same,outcome,HEK293,inactive
same,Potency,HaCat [1],10.6 µM (active)
same,max response,KB-3-1,-0.506%
same,max response,NIH3T3 [2],-23.8%
same,outcome,HEK293T,inactive
same,Potency,MCC-13,inactive
same,Potency,MCC-26,inactive
same,Potency,MKL-1,inactive
same,Potency,MKL-2,inactive
same,Potency,UISO,inactive
same,Potency,WaGa,inactive
same,Potency,C33A,inactive
same,Potency,CAOV3,inactive
same,Potency,CASKI,inactive
same,Potency,Es-2,inactive
same,Potency,HeLa,inactive
Cc1cc2nc3c(=O)[nH]c(=O)nc-3n(C[C@H](O)[C@H](O)[C@H](O)CO)c2cc1C,outcome,CRL-7250,inactive
same,max response,HEK293,-5.47%
same,max response,HaCat [1],-19.1%
same,max response,KB-3-1,-1.52% and 0.485%
same,max response,NIH3T3 [2],4.08%
same,Potency,MCC-13,inactive
same,Potency,MKL-1,inactive
same,Potency,MKL-2,inactive
same,Potency,UISO,inactive
same,Potency,WaGa,inactive
same,Potency,C33A,inactive
same,Potency,CASKI,inactive
same,Potency,Es-2,inactive
same,Potency,HeLa,inactive
CCCCN(CCCC)CCCOC(=O)c1ccc(N)cc1,outcome,CRL-7250,inactive
same,outcome,HEK293,inactive
same,max response,HaCat [1],-1.28%
same,max response,KB-3-1,-15.2%
same,outcome,NIH3T3 [2],inactive
same,outcome,HEK293T,inactive
same,Potency,MCC-13,inactive
same,Potency,MKL-1,inactive
same,Potency,MKL-2,inactive
same,outcome,NIH3T3 [3],inactive
same,Potency,UISO,inactive
same,Potency,WaGa,inactive
same,Potency,C33A,inactive
same,Potency,CAOV3,inactive
same,Potency,CASKI,inactive
same,Potency,Es-2,inactive
same,Potency,HeLa,inactive
NC(N)=NCCC[C@H](N)C(=O)O,outcome,CRL-7250,inactive
same,max response,HEK293,-4.96%
same,outcome,HaCat [1],inactive
same,outcome,NIH3T3 [2],inactive
same,outcome,HACAT [4],inactive [at 4.96 µM]
same,"activity change, negative = cytotoxicity",MCC-13,10.7% [at 4.84 µM]
same,"activity change, negative = cytotoxicity",MCC-26,1.83% [at 4.84 µM]
same,"activity change, negative = cytotoxicity",MKL-1,12.8% [at 4.84 µM]
same,"activity change, negative = cytotoxicity",MKL-2,13.9% [at 4.84 µM]
same,outcome,NIH3T3 [3],inactive [at 4.96 µM]
same,"activity change, negative = cytotoxicity",UISO,9.23% [at 4.84 µM]
same,"activity change, negative = cytotoxicity",WaGa,4.2% [at 4.84 µM]
same,"activity change, negative = cytotoxicity",C33A,-3.38% [at 6.55 µM]
same,"activity change, negative = cytotoxicity",CAOV3,24.7% [at 6.55 µM]
same,"activity change, negative = cytotoxicity",CASKI,1.66% [at 6.55 µM]
same,"activity change, negative = cytotoxicity",Es-2,2.88% [at 6.55 µM]
same,"activity change, negative = cytotoxicity",HeLa,8.2% [at 6.55 µM]
OCc1cc(C(O)CNCCCCCCOCCCCc2ccccc2)ccc1O (centres undefined),max response,CRL-7250,-15.6%
same,max response,HaCat [1],2.23%
same,max response,KB-3-1,-19.3%
same,max response,NIH3T3 [2],-10.4%
same,Potency,MCC-13,inactive
same,Potency,MCC-26,inactive
same,Potency,MKL-1,inactive
same,Potency,WaGa,inactive
same,Potency,C33A,inactive
same,Potency,CAOV3,22.4 µM (active)
same,Potency,CASKI,inactive
same,Potency,Es-2,inactive
same,Potency,HeLa,inactive
